Experimental findings from PubChem BioAssay are described below.

Calls of active or inactive are those of the source. How the calls were made is not given here.

Assay [1] can be described thus: Brca1-Bard1 BiLC signal decrease – luminescence, single concentration, counter-screen for Mdm2/MdmX interaction inhibitor project, confirmation (AID 504668). The settings on record: Brca1/Bard1 bimolecular luciferase complementation counterscreen, at 8 µM, stronger effect = higher value. (In general: The purpose of a counterscreen is to sort out artefacts and off-target activity.)

A short description of assay [2]: NFkB reporter suppression in cystic fibrosis bronchial cells – cell-based, uHTS hits, panel, cytotoxicity readout, dose response (AID 624344). The settings on record: CF bronchial epithelial cells, PAF-induced NFkB reporter inhibition, with PAF, run 1; at 79 µM (top of the series) unless noted.
Assay in assay [3]: as above
The settings on record: CF bronchial epithelial cells, PAF-induced NFkB reporter inhibition, with PAF, run 2; at 79 µM (top of the series) unless noted.

`COc1cccc(NC(=O)Nc2nnc(CC(=O)NCc3ccccc3)s2)c1`: the inhibition (as a rule, the change of the read-out against control, counted positive when it falls) in assay [1] was 35.1% (active); in assay [2] it was 79.8%; in assay [3], 83.7%.

On to `Cc1cc(N2CCOCC2)c2c(N)c(Br)cc(C)c2n1`, for which the inhibition in assay [1] was 35.4% (active); in assay [2] it was 118%; in assay [3], 97.8%.

In the case of `COc1cc2cncc(Cc3ccc(Cl)cc3)c2cc1OC`, the figures for the inhibition in assay [1], in assay [2] and in assay [3] were 26.2% (active), 104% and 109%, respectively.

Consider `COc1ccc2[nH]c3c(c2c1)CCNC3=O`, for which the figures for the inhibition in assay [1], in assay [2] and in assay [3] were 34.4% (active), 103% and 103%, respectively.

As for `CCc1c(C)nc2ccc(Br)cc2c1SCCC#N`, the inhibition is 23.1% (active) in assay [1], 105% in assay [2] and 113% in assay [3].

Regarding `FC(F)(F)c1nnc2c(Sc3ccc(Cl)cc3)nc3ccccc3n12`, the inhibition in assay [1] was 31.6% (active); in assay [2], 98%; in assay [3], 109%.

For the molecule `Oc1ccc(CCNc2ncnc3ccc(Cl)cc23)cc1`, the figures for the inhibition in assay [1], in assay [2] and in assay [3] were 28.6% (active), 113% and 106%, respectively.

Turning to `Cc1ccc(NC(=O)Nc2nnc(-c3ccncc3)s2)cc1C`, the inhibition was 23.3% (active) in assay [1], 102% in assay [2] and 114% in assay [3].

For the molecule `O=[N+]([O-])c1ccc2ncnc(N3CCN(Cc4ccc5c(c4)OCO5)CC3)c2c1`, the inhibition is 24.3% (active) in assay [1], 112% in assay [2] and 91.3% in assay [3].

In the case of `CC(=O)c1cccc(NC(=O)Nc2cccnc2)c1`, the results for the inhibition in assay [1], in assay [2] and in assay [3] were 27.6% (active), 119% and 93.2%, respectively.

As to `Clc1cncc(Cl)c1N/N=C/c1ccncc1`, the results for the inhibition in assay [1], in assay [2] and in assay [3] were 27.6% (active), 105% and 118%, respectively.

As to `CCC(C)Oc1cc(-c2ccnc(Nc3cccc(Cl)c3)n2)ccn1` (configuration not stated), the values for the inhibition in assay [1], in assay [2] and in assay [3] were 25.4% (active), 102% and 117%, respectively.

In the case of `Cn1c(=O)c2c(nc(Oc3ccc4ccccc4c3)n2C)n(C)c1=O`, the results for the inhibition in assay [1], in assay [2] and in assay [3] were 33.6% (active), 93.3% and 81.7%, respectively.

Regarding `NC(=O)N/N=C/c1c(Sc2nnnn2-c2ccccc2)nc2ccccn2c1=O`, the inhibition was 23.4% (active) in assay [1], 103% in assay [2] and 105% in assay [3].
